According to PubChem BioAssay (Tox21):
Records with an inconclusive call do not appear. Calls of active or inactive are those of the source. Unless noted, calls follow the shape of the full dose curve.

Experiments:
[1] = Nuclear factor erythroid 2-related factor 2/antioxidant responsive element (Nrf2/ARE) small molecule agonists: luciferase reporter gene qHTS assay in human keratinocytes (AID 1919969); also: nearly all actives have a fitted effect of over 35% in size; also: potency is read from the fitted curve at half-maximal effect
[2] = target: Gonadotropin-releasing hormone receptor (Homo sapiens) (UniProt P30968); experiment: Human gonadotropin-releasing hormone receptor (GnRHR) small molecule agonists, calcium flux assay in GnRHR-HEK293 cells (AID 1920063); also: nearly all actives have a fitted effect of over 35% in size; also: potency is read from the fitted curve at half-maximal effect
Chain of Gonadotropin-releasing hormone receptor (Homo sapiens) (P30968 whole entry, looked up): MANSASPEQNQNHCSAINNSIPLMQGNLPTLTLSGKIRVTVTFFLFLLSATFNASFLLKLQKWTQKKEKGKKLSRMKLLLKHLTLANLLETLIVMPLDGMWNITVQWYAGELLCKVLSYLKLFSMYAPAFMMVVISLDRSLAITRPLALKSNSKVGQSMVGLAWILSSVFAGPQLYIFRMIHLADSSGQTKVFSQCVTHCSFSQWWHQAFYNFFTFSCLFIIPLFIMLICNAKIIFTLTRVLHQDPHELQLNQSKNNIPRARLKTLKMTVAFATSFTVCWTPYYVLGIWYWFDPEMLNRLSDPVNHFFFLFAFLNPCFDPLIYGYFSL
How it was run: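 Agonist mode: compounds at 15 concentrations, in triplicate, went onto calcium dye-loaded GnRHR-HEK293 cells. Intracellular calcium was then followed as 480/540 nm fluorescence at 1 s intervals over 3 min.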

[3] = G protein-coupled receptor (GPCR) small molecule agonists, calcium flux assay: HEK293 wild type cell line counter screen (AID 1920065); also: potency is read from the fitted curve at half-maximal effect
How it was run: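 Calcium flux counter screen: compound added in agonist mode at 15 concentrations in triplicate to dye-loaded parental HEK293 cells. Fluorescence (480/540) read kinetically for 3 min; ATP served as positive control.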

[4] = p53 small molecule agonists, cell-based qHTS assay with human liver microsomes (AID 1963577)
How it was run: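 Compounds act here after metabolic activation: human liver microsomes and NADPH, both at 0.5 mg/mL final, were co-added to p53RE-bla cells. Incubation ran 16 h at 37 C, followed by LiveBLAzer detection.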

[5] = p53 small molecule agonists, cell-based qHTS assay with rat liver microsomes (AID 1963578)
How it was run: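 Read-out is beta-lactamase reporter fluorescence (LiveBLAzer, 2 h, room temperature, dark) in p53RE-bla cells treated 16 h at 37 C with compound, rat liver microsomes and NADPH, both 0.5 mg/mL final.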

[6] = p53 small molecule agonists, cell-based qHTS assay with human liver microsomes: qHTS cell viability counter screen (AID 1963579); also: nearly all actives have a fitted effect of over 45% in size; also: potency is read from the fitted curve at half-maximal effect
How it was run: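 Cells carrying the p53 response-element beta-lactamase reporter are treated for 16 h at 37 C with test compounds in the presence of human liver microsomes and NADPH (both 0.5 mg/mL final); ATP-based CellTiter-Glo luminescence then reports viability.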

[7] = p53 small molecule agonists, cell-based qHTS assay with rat liver microsomes: qHTS cell viability counter screen (AID 1963580); also: nearly all actives have a fitted effect of over 45% in size
How it was run: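 Luminescent ATP readout (CellTiter-Glo, 30 min at room temperature) reports viability of p53RE-bla HCT-116 cells after 16 h at 37 C with test compounds under metabolic activation by rat liver microsomes and NADPH at 0.5 mg/mL final each.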

[8] = p53 small molecule agonists, cell-based qHTS assay: qHTS cell viability counter screen (AID 1963581); also: nearly all actives have a fitted effect of over 45% in size; also: potency is read from the fitted curve at half-maximal effect
How it was run: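 Counter screen read by CellTiter-Glo luminescence (ATP content, 30 min at room temperature), run in the same wells as the beta-lactamase reporter read. HCT-116 p53RE-bla cells saw compounds for 16 h at 37 C.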

[9] = p53 small molecule agonists, cell-based qHTS assay (AID 1963582; active = well fitted activation curve with a large enough effect in the signal ratio in the repeat runs, not every such curve was filed as active; the % refers to the signal ratio)
How it was run: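 Read-out is beta-lactamase FRET fluorescence after 2 h at room temperature with LiveBLAzer B/G substrate. p53 response element-bla cells were treated 16 h at 37 C with compounds in DMSO, added 5 h after seeding.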

[10] = target: 5-hydroxytryptamine receptor 2A (Homo sapiens) (UniProt P28223); experiment: 5-hydroxytryptamine receptor 2A (HTR2A) small molecule antagonists, cell-based qHTS assay (AID 1963586); also: nearly all actives have a fitted effect of over 45% in size; also: potency is read from the fitted curve at half-maximal effect
Chain of 5-hydroxytryptamine receptor 2A (Homo sapiens) (P28223 whole entry, looked up): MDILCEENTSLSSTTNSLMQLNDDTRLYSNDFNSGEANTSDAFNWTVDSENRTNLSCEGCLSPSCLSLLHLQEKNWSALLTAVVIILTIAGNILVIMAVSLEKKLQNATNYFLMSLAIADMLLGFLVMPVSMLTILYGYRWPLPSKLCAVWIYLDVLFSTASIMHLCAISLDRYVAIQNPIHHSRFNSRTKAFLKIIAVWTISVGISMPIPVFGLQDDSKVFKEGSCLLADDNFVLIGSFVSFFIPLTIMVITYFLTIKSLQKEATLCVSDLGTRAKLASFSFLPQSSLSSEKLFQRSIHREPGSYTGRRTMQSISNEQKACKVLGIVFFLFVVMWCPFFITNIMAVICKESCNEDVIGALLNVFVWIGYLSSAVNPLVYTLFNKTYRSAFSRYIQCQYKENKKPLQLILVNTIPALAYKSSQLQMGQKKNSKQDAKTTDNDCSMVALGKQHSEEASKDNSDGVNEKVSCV
How it was run: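 CHO cells stably expressing human HTR2A were plated for 18 h at 37 C, then loaded with calcium dye for 1 h. Compounds were preincubated 5 min at room temperature before DOI (4 nM solution) was added. Kinetic fluorescence was read for 3 min.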

[11] = target: 5-hydroxytryptamine receptor 2A (Homo sapiens) (UniProt P28223); experiment: 5-hydroxytryptamine receptor 2A (HTR2A) small molecule agonists, cell-based qHTS assay (AID 1963587); also: nearly all actives have a fitted effect of over 30% in size
How it was run: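 HTR2A-CHO cells, plated 18 h at 37 C/5% CO2, dye-loaded 1 h at 37 C; compounds in DMSO added by pin tool (agonist mode). Intracellular calcium flux read as kinetic fluorescence on FDSS over 2 min at 1 s intervals.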

[12] = target: Muscarinic acetylcholine receptor M1 (Homo sapiens) (UniProt P11229); experiment: Cholinergic receptor muscarinic 1 (CHRM1) small molecule antagonists, cell-based qHTS assay (AID 1963588); also: nearly all actives have a fitted effect of over 40% in size
Chain of Muscarinic acetylcholine receptor M1 (Homo sapiens) (P11229 whole entry, looked up): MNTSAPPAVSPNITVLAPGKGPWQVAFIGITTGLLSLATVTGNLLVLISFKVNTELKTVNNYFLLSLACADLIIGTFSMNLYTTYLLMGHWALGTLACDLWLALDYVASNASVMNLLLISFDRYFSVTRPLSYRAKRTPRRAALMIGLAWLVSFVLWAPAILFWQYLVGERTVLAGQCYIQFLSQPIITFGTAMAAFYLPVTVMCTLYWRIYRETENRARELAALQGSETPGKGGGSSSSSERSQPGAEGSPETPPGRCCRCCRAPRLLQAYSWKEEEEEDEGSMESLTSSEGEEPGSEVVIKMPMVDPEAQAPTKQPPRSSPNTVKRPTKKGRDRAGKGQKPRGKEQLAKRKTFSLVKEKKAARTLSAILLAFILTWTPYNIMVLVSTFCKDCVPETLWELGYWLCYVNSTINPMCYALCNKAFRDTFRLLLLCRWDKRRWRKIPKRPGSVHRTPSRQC
How it was run: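 Compounds were tested at 15 concentrations in three independent runs. Dye-loaded CHRM1-CHO cells were exposed 5 min at room temperature before stimulation by acetylcholine added at 50nM. Intracellular calcium was read kinetically on FDSS for 3 min.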

[13] = target: Muscarinic acetylcholine receptor M1 (Homo sapiens) (UniProt P11229); experiment: Cholinergic receptor muscarinic 1 (CHRM1) small molecule agonists, cell-based qHTS assay (AID 1963589); also: nearly all actives have a fitted effect of over 35% in size
How it was run: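 Agonist-mode calcium-flux screen: compounds at 15 concentrations, three independent runs, were pin-transferred onto dye-loaded human CHRM1-CHO cells. Fluorescence was then recorded kinetically every second over minutes.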

[14] = cAMP Responsive Elements (CRE) small molecule agonists, cell-based qHTS assay (AID 1963590)
How it was run: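 Agonist mode: compound added to CRE-bla HEK 293T cells (2,000/well, 18 h after plating) for 3 h at 37 C/5% CO2. Reporter activity detected via FRET beta-lactamase substrate, 2 h room-temperature loading.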

[15] = cAMP Responsive Elements (CRE) small molecule antagonists, cell-based qHTS assay (AID 1963591; active = well fitted inhibition curve with a large enough effect in the signal ratio in the repeat runs, not every such curve was filed as active; the % refers to the signal ratio)
How it was run: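 Antagonist mode: compounds are added alongside the adenylyl cyclase activator NKH477 (0.25 uM final) to CRE-bla HEK293T cells for 3 h. LiveBLAzer FRET substrate, 2 h at room temperature, reports bla expression.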

[16] = target: Beta-2 adrenergic receptor (Homo sapiens) (UniProt P07550); experiment: Adrenergic beta2 receptor (ADRB2) small molecule antagonists, cell-based qHTS assay (AID 1963592); also: series mostly up to about 92 µM; nearly all actives have a fitted effect of over 50% in size
Chain of Beta-2 adrenergic receptor (Homo sapiens) (P07550 whole entry, looked up): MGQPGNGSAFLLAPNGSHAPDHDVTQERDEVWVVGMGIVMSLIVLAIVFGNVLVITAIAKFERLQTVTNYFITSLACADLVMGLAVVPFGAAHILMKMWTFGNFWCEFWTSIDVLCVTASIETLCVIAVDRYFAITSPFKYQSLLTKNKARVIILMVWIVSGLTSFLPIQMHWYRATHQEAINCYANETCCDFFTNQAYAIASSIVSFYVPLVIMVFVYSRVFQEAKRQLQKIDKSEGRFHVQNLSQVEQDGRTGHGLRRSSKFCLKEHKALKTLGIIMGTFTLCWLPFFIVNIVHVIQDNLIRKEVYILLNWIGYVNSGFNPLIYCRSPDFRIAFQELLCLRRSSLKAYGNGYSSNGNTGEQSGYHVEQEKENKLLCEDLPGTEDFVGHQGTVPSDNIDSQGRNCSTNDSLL
How it was run: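 Assay format: CHO-ADRB2 cells, 18-20hr seeding at 37C/5% CO2, then compound plus 1nM isoproterenol agonist mix for 0.5hr RT. Homogeneous time-resolved fluorescence cAMP detection after 1hr, expressed as 665/615 nm ratio.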

[17] = target: Beta-2 adrenergic receptor (Homo sapiens) (UniProt P07550); experiment: Adrenergic beta2 receptor (ADRB2) small molecule agonists, cell-based qHTS assay (AID 1963593);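 also: CHO cells stably overexpressing human ADRB2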
How it was run: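 CHO cells stably over-expressing ADRB2 were plated overnight at 37C, then dosed with compounds plus a stimulation mix containing 100uM IBMX and 25uM Ro-20-1724 for 0.5hr at room temperature. cAMP was measured by HTRF competition, 1hr.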

[18] = target: D(2) dopamine receptor (Homo sapiens) (UniProt P14416); experiment: Dopamine D2 receptor (DRD2) small molecule agonists, cell-based qHTS assay (AID 1963594); also: nearly all actives have a fitted effect of over 35% in size
Chain of D(2) dopamine receptor (Homo sapiens) (P14416 whole entry, looked up): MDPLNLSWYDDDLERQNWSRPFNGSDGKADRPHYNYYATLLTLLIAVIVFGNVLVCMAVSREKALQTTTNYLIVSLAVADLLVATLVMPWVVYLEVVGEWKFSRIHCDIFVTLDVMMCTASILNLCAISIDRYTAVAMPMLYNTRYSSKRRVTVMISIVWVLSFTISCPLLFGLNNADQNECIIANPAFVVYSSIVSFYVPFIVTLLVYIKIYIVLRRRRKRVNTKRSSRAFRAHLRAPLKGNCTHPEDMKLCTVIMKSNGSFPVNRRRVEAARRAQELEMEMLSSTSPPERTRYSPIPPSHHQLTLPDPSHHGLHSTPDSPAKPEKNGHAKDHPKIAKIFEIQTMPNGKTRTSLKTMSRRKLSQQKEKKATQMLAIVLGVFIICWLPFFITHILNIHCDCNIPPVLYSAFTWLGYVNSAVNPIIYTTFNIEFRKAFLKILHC
How it was run: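 HEK293 cells stably expressing DRD2 were cultured 24 h at 37 C, then given Ro20-1724 (0.1 mM final) and compounds for 10 min at room temperature. NKH477 (200nM) was then added for 30 min. cAMP was read by HTRF.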

[19] = target: D(2) dopamine receptor (Homo sapiens) (UniProt P14416); experiment: Dopamine D2 receptor (DRD2) small molecule antagonists, cell-based qHTS assay (AID 1963595; active = well fitted inhibition curve with a large enough effect in the signal ratio in the repeat runs, with a control signal flat; the % refers to the signal ratio; also: potency is read from the fitted curve at half-maximal effect)
How it was run: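 Antagonism was scored as restored cAMP in HEK293-DRD2 cells. These cells were stimulated with 200 nM NKH477 and 12 nM quinpirole for 30 min at room temperature, in the presence of 0.1 mM Ro20-1724.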

[20] = target: KiSS-1 receptor (Homo sapiens) (UniProt Q969F8); experiment: Human kisspeptin (KISS1R) small molecule agonists, calcium flux assay in KISS1R-HEK293 cells (AID 1920064; active = well fitted activation curve with a large enough effect in the repeat runs; also: potency is read from the fitted curve at half-maximal effect)
Chain of KiSS-1 receptor (Homo sapiens) (Q969F8 whole entry, looked up): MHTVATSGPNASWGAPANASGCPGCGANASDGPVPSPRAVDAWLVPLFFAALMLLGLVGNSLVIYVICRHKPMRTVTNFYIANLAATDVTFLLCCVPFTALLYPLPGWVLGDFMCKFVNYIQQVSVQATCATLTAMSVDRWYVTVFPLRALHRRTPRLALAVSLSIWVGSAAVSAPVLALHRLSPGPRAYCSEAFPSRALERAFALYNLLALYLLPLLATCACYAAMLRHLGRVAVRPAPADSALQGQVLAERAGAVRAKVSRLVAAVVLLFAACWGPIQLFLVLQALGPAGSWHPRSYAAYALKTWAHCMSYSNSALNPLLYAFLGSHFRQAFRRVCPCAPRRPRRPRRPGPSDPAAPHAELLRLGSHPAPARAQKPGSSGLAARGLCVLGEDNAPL
How it was run: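 Agonist mode: intracellular calcium rise tracked at 1 s intervals over 3 min (480/540 nm) immediately after compound addition to dye-loaded KISS1R-HEK293 stable cells. Each compound tested at 15 concentrations in triplicate.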

Measured: Potency

CCc1cc(C(C)(C)C)c(O)c(C(C)(C)C)c1
active: [1] 34.7 µM
not listed: [20]
inactive: all other assays above

CN1CC[C@H](c2c(O)cc(O)c3c(=O)cc(-c4ccccc4Cl)oc23)[C@H](O)C1
inactive: [2] | [20] | [3] | [8] | [11] | [12] | [16] | [18] | [19]
active: [1] 0.0841 µM

C[C@H]1O[C@@H](O[C@H]2CC[C@@]3(C)[C@H](CC[C@@H]4[C@@H]3C[C@@H](O)[C@]3(C)[C@@H](C5=CC(=O)OC5)CC[C@]43O)C2)C[C@H](O)[C@@H]1O[C@H]1C[C@H](O)[C@H](O[C@H]2C[C@H](O)[C@H](O[C@@H]3O[C@H](CO)[C@@H](O)[C@H](O)[C@H]3O)[C@@H](C)O2)[C@@H](C)O1
inactive: [2] | [20] | [5] | [10] | [11] | [12] | [13] | [17] | [18] | [19]
active: [1] 0.531 µM | [8] 0.251 µM

O=S(=O)(O)c1cc(S(=O)(=O)O)c2c(N=Nc3ccccc3)c(O)ccc2c1
not listed: [3] | [11] | [16] | [18] | [19]
inactive: all other assays above

COC1=C(OC)C(=O)C(CCCCCCCCCCO)=C(C)C1=O
active: [1] 10.6 µM
inactive: [2] | [20] | [3] | [6] | [7] | [15] | [16] | [17] | [18] | [19]

CC(=O)c1ccc2c(c1)N(CCCN1CCC(CCO)CC1)c1ccccc1S2
active: [10] 0.326 µM | [19] 0.0168 µM
not listed: [3] | [5] | [12] | [14] | [16] | [17]
inactive: all other assays above

Nc1ccc(O)c([N+](=O)[O-])c1
active: [1] 19.3 µM
inactive: [2] | [20] | [3] | [7] | [11] | [12] | [13]

OCCN(CCO)c1nc(N2CCCCC2)c2nc(N(CCO)CCO)nc(N3CCCCC3)c2n1
inactive: [1] | [16] | [18] | [19]
active: [2] 15.1 µM | [20] 23.9 µM | [3] 16.9 µM

CCCC(=O)OCCC(C)CCC=C(C)C (centres undefined)
not listed: [3] | [4] | [5] | [9] | [13]
inactive: all other assays above

CCC(C)n1ncn(-c2ccc(N3CCN(c4ccc(OC[C@H]5CO[C@](Cn6cncn6)(c6ccc(Cl)cc6Cl)O5)cc4)CC3)cc2)c1=O (some centres undefined)
not listed: [3] | [4] | [5] | [10] | [11] | [12] | [13]
inactive: all other assays above

Clc1sc(Cl)c(Cl)c1Cl
not listed: [3] | [4] | [5] | [9]
inactive: all other assays above

CO[C@H]1C=CO[C@@]2(C)Oc3c(C)c(O)c4c(O)c(c5c(c4c3C2=O)=NC2(CCN(CC(C)C)CC2)N=5)NC(=O)/C(C)=C\C=C/[C@H](C)[C@H](O)[C@@H](C)[C@@H](O)[C@@H](C)[C@H](OC(C)=O)[C@@H]1C
inactive: [1] | [2] | [20] | [4] | [5] | [6] | [7] | [8] | [16]

COc1ccc(-c2ccc3cc(C(=O)O)ccc3c2)cc1C12CC3CC(CC(C3)C1)C2
not listed: [3] | [17]
inactive: all other assays above

CCCCOC(=O)CCC(C)=O
not listed: [4] | [5] | [6] | [9] | [17]
inactive: all other assays above

Oc1cc(Cl)cc(Cl)c1Cl
inactive: [2] | [20] | [3] | [8] | [11] | [12] | [13] | [16] | [18] | [19]
active: [1] 49.7 µM | [6] 29.6 µM

CCCCc1ccc2nc(NC(=O)OC)[nH]c2c1
inactive: [2] | [20] | [4] | [10] | [11] | [13] | [16] | [17] | [18] | [19]
active: [1] 4.22 µM

COc1ccc(OC(F)(F)F)cc1CN[C@H]1CCCN[C@H]1c1ccccc1
not listed: [3] | [11] | [14] | [15] | [18] | [19]
inactive: all other assays above
